Results filed as inconclusive are left out. Unless noted, the call rests on the fitted dose curve; in most records, active means well fitted curve in either direction with a large enough effect (not every such curve was filed as active); inconclusive means small, poorly fitted or top-dose-only effect, or another doubt; inactive means flat fitted curve, though single readings scatter.
How the values were obtained:
[1] = AP1 Signaling Pathway (AID 357); conditions: ME-180 AP-1-bla reporter, EGF-induced, beta-lactamase ratio, 5 h; at 17.2 µM (top of the series) unless noted;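 further: ME-180 reporter cells stimulated with EGF at its EC50 level; on the % scale 0 is the no-effect control and ±100 the full control effect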
How it was run: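 Read-out was the 460nm/530nm emission ratio (excitation 405nm) after CCF4 loading for 2.5 hours at room temperature. Cells carried an AP-1-driven beta-lactamase reporter, were stimulated with EC50 EGF plus compound for 5 hours, and AC50 values came from titrations.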

[2] = NFAT Signaling Pathway (AID 444); conditions: Jurkat NFAT-bla M1, carbachol, beta-lactamase ratio, 5 h; at 17.2 µM (top of the series) unless noted;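 further: carbachol stimulus at about its EC50 of 1 µM final; on the % scale 0 is the no-effect control and ±100 the full control effect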
How it was run: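 Jurkat cells carrying an NFAT-driven β-lactamase reporter and co-transfected muscarinic M1 receptor were treated with compound plus carbachol (1 uM final, an EC50 level) for 5 h at 37 °C. CCF4 loading followed for 1 h at RT; 460/530 nm ratio gave %activity.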

[3] = Stat Signaling Pathway (AID 446); conditions: ME-180 (cervical carcinoma) SIE beta-lactamase reporter, IL-6 stimulated, 5 h; at 17.2 µM (top of the series) unless noted;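 further: ME-180 cervical cancer cells given 40 pM IL-6 alongside compound; SIE-controlled beta-lactamase reporter measured as 460/530 nm FRET emission ratio; on the % scale 0 is the no-effect control and ±100 the full control effect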
How it was run: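 Normalization used AC90 stimulation (300 pM IL-6) and AC90 inhibition (125 nM pan-JAK inhibitor at 40 pM IL-6). The underlying signal is SIE-driven beta-lactamase in ME-180 cells after 5 h IL-6 exposure with compound.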

[4] = target: Glucocorticoid receptor (Homo sapiens) (UniProt P04150); assay: GR-GFP Redistribution (AID 450;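 active means compounds whose dose series gives a full or clear partial fitted curve of increased nuclear translocation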; further: potency means the concentration at half of the fitted maximal effect)
Chain of Glucocorticoid receptor (Homo sapiens) (P04150 whole entry, looked up): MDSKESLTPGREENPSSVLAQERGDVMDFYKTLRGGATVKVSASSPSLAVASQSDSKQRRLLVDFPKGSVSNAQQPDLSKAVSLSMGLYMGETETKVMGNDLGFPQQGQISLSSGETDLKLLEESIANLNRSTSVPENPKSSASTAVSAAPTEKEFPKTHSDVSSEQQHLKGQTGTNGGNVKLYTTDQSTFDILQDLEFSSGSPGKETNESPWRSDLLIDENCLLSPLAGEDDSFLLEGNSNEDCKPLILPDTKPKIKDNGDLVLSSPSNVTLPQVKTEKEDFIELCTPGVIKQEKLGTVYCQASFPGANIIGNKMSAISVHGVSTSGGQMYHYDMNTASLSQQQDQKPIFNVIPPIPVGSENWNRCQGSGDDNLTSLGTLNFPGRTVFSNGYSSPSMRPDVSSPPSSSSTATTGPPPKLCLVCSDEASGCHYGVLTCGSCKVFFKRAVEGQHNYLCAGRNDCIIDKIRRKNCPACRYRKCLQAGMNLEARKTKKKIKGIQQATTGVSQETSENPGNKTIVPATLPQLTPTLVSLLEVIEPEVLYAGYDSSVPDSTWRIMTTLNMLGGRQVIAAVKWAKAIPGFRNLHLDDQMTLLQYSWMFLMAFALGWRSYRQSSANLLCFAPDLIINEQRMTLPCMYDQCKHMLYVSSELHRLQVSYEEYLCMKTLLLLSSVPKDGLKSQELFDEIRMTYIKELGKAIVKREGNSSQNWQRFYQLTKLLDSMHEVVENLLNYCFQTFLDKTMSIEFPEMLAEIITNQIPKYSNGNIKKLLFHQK

CC(=O)C1=C(NC(=O)c2ccccc2F)C[C@@H]2[C@H]1C2(C)C
inactive: activity change, negative = inhibition [1] -3.24% | activity change, negative = inhibition [2] -24.2% | activity, negative = inhibition [3] 18.8% | Potency [4] > 20.6 µM

CN(C)CCNC(=O)C12CC3(C)CC(C)(CC(C)(C3)C1)C2
inactive: activity change, negative = inhibition [1] 7.28% | activity change, negative = inhibition [2] -25.2% | activity, negative = inhibition [3] 8.6% | Potency [4] > 20.6 µM

Nc1nnc(CSc2ccc(Cl)cc2)s1
inactive: activity change, negative = inhibition [1] 18.1% | activity change, negative = inhibition [2] -0.614% | activity, negative = inhibition [3] 2.04% | Potency [4] > 20.6 µM

CN(C)CCCNCCCCNC(=O)/C=N/O
inactive: activity change, negative = inhibition [1] 5.81% | activity change, negative = inhibition [2] 11.9% | activity, negative = inhibition [3] -0.521% | Potency [4] > 20.6 µM

CCn1c(SCC(=O)Nc2ccccc2C(=O)OC)nnc1-c1ccc(N)cc1
inactive: activity change, negative = inhibition [1] -23.2% | activity change, negative = inhibition [2] -3.89% | activity, negative = inhibition [3] 0.432% | Potency [4] > 20.6 µM

COc1ccc(-n2ccc(=O)c3c2CCCC3=O)cc1
inactive: activity change, negative = inhibition [1] 1.82% | activity change, negative = inhibition [2] 1.88% | activity, negative = inhibition [3] 3.34% | Potency [4] > 20.6 µM

COc1cccc(C=NCCNC(=O)c2nonc2N)c1O
inactive: activity change, negative = inhibition [1] 0.441% | activity change, negative = inhibition [2] -9.52% | activity, negative = inhibition [3] 7.79% | Potency [4] > 20.6 µM

C=CCNc1nc(NCc2ccccc2)c(C#N)c2c1CN(C)CC2
inactive: activity change, negative = inhibition [1] 23.1% | activity change, negative = inhibition [2] 5.41% | activity, negative = inhibition [3] 25.2% | Potency [4] > 20.6 µM

COCCOCCOCCC(=O)NC1CC2CCC1(C)C2(C)C (stereo not given)
inactive: activity change, negative = inhibition [1] 13.7% | activity change, negative = inhibition [2] 0.73% | activity, negative = inhibition [3] -0.452% | Potency [4] > 20.6 µM

COc1ccc(C2C(C#N)=C(C)NC3=C2C(=O)c2ccccc23)cc1 (stereo not given)
inactive: activity change, negative = inhibition [1] -6.13% | activity change, negative = inhibition [2] -27.8% | activity, negative = inhibition [3] -7.06% | Potency [4] > 20.6 µM

COc1cc(C2C3C(=O)N(c4ccccc4)C(=O)C3ON2c2ccccc2)ccc1O (stereo not given)
inactive: activity change, negative = inhibition [1] 2.35% | activity change, negative = inhibition [2] 7.65% | activity, negative = inhibition [3] -2.83% | Potency [4] > 20.6 µM

CCOC(=O)c1ccccc1OCc1cc(/C=N/n2cncn2)ccc1OC
inactive: activity change, negative = inhibition [1] -21.7% | activity change, negative = inhibition [2] 8.94% | activity, negative = inhibition [3] -6.04% | Potency [4] > 20.6 µM

Cn1c2c(c(=O)n(C)c1=O)C(NC(=O)c1cccs1)(C(F)(F)F)C(=O)N2 (stereo not given)
inactive: activity change, negative = inhibition [1] -2.19% | activity change, negative = inhibition [2] 12.3% | activity, negative = inhibition [3] 5.6% | Potency [4] > 20.6 µM

CCOC(=O)c1[nH]c2ccccc2c1NC(=O)CN(C)C
inactive: activity change, negative = inhibition [1] 1.77% | activity change, negative = inhibition [2] -6.47% | activity, negative = inhibition [3] 1.63% | Potency [4] > 20.6 µM

Nc1cccc(C(=O)O)c1
inactive: activity change, negative = inhibition [1] 8.42% | activity change, negative = inhibition [2] 20.2% | activity, negative = inhibition [3] 4.89% | Potency [4] > 20.6 µM

CCc1cc(=O)oc2cc(C)c(CN3CCCC(C)C3)c(O)c12 (stereo not given)
inactive: activity change, negative = inhibition [1] 1.74% | activity change, negative = inhibition [2] -12.2% | activity, negative = inhibition [3] -15.7% | Potency [4] > 20.6 µM

CCOC(=O)C1=C(C)OC(N)=C(C#N)C1c1cc2ccccc2nc1N1CCCCC1 (stereo not given)
inactive: activity change, negative = inhibition [1] -11.2% | activity change, negative = inhibition [2] -20.1% | activity, negative = inhibition [3] 13.8% | Potency [4] > 20.6 µM

O=C(O)C1CCCCN1S(=O)(=O)c1cccc2nsnc12 (stereo not given)
inactive: activity change, negative = inhibition [1] 0.243% | activity change, negative = inhibition [2] 1.79% | activity, negative = inhibition [3] 5.88% | Potency [4] > 20.6 µM

CCOC(=O)/C(C#N)=C1/SC(CCO)C(=O)N1c1ccccc1 (stereo not given)
inactive: activity change, negative = inhibition [1] -6.66% | activity change, negative = inhibition [2] 2.53% | activity, negative = inhibition [3] -3.36% | Potency [4] > 20.6 µM

O=C(O)CCSc1ccc2ccccc2n1
inactive: activity change, negative = inhibition [1] 14.9% | activity change, negative = inhibition [2] 11.5% | activity, negative = inhibition [3] 0.928% | Potency [4] > 20.6 µM

Cc1ccc(-c2ccccc2NC(=O)C2C3C=CC(C3)C2C(=O)O)o1 (stereo not given)
inactive: activity change, negative = inhibition [1] -3.25% | activity change, negative = inhibition [2] -9.53% | activity, negative = inhibition [3] 11.2% | Potency [4] > 20.6 µM

COc1ccc(C2Nc3ccccc3C(=O)N2Cc2ccco2)cc1CN1C(=O)c2ccccc2C1=O (stereo not given)
inactive: activity change, negative = inhibition [1] -19.7% | activity change, negative = inhibition [2] -14.1% | activity, negative = inhibition [3] -19.4% | Potency [4] > 20.6 µM

CCOc1cccc(NC(=O)C2CC(=O)NC(=Nc3ccccc3)S2)c1 (stereo not given)
inactive: activity change, negative = inhibition [1] -5.62% | activity change, negative = inhibition [2] 6.96% | activity, negative = inhibition [3] -16.5% | Potency [4] > 20.6 µM

COc1cccc(C2/C(=C(\O)c3ccc(OC)c(OC)c3)C(=O)C(=O)N2c2cc(C)on2)c1 (stereo not given)
inactive: activity change, negative = inhibition [1] -7.94% | activity change, negative = inhibition [2] 6.78% | activity, negative = inhibition [3] -8.6% | Potency [4] > 20.6 µM

CC1(C(=O)CSc2nc3ccccc3[nH]2)CCC(=O)O1 (stereo not given)
inactive: activity change, negative = inhibition [1] 4.25% | activity change, negative = inhibition [2] 3.87% | activity, negative = inhibition [3] -2.98% | Potency [4] > 20.6 µM
